Assay results as given in the supplement of paper PMC10338343.
± gives the standard deviation.

Tests used:
[1] = tested on: MILI (PIWIL2) piRISC loaded with L1MC piRNA (26 nt); test: pre-steady-state target cleavage rate (min^-1); guide: L1MC piRNA 5'p-UAACUAAAUACUAUGCAAGCUGUAGG; higher = faster piRNA-guided slicing of the target;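 also: 1 nM active piRISC with 0.1 nM target library at 33 °C single turnover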
Outline: (§1)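 A burst-and-steady-state fit was used to obtain the pre-steady-state cleavage rate. The input data were sequencing reads of uncleaved targets, normalised to depth and to weakly complementary targets, from a […] transcribed, DNA-blocked target RNA library mixed with 1 nM active affinity-purified piRISC holding one synthetic guide, with or without 500 nM GTSF1 partner protein, in HEPES–potassium acetate buffer at 33 °C for 0–8 or 0–960 min. Three trials were pooled and k3 was capped at 0.0001 min^-1.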

[2] = tested on: EfPiwi piRISC loaded with L1MC piRNA (26 nt); test: pre-steady-state target cleavage rate (min^-1); auxiliary factor: 500 nM Ephydatia muelleri Gtsf1; guide: L1MC piRNA 5'p-UAACUAAAUACUAUGCAAGCUGUAGG; MIWI and MILI are mouse PIWI proteins and EfPiwi is from a freshwater sponge; tags in brackets are library labels; higher = faster piRNA-guided slicing of the target
Outline: as §1

[3] = auxiliary factor: 500 nM mouse GTSF1
[4] = auxiliary factor: none (no GTSF1)

Sequence | pre-steady-state target cleavage rate [1, 3] | pre-steady-state target cleavage rate [1, 4] | pre-steady-state target cleavage rate [2]
UCCUGGAUGUGCUUGCACAGUAUUUAGUUA | 0.13 ± 0.01 | 0.00631 ± 0.0022 | 0.00686 ± 0.0028
UCCUGGUACAGCUCUGCAUAGUAUUUAGUUA | 0.243 ± 0.018 | 0.00792 ± 0.0029 | 0.0139 ± 0.0042
UCCUGGAACCAGCUUGCAUAGUAUUUAGUUA | 0.365 ± 0.032 | 0.00736 ± 0.0021 | 0.0336 ± 0.0098
UCCUGGUACAGUUGCAUAGUAUUUAGUUA | 0.227 ± 0.023 | 0.0115 ± 0.003 | 0.0124 ± 0.0051
UCCUGCUACAGCUUGCAAAGUAUUUAGUAA | 0.121 ± 0.021 | 0.00272 ± 0.0025 | 0.00434 ± 0.0016
UCCUGGAACAGGUUGCAUUGUAUUUAGUUA | 0.157 ± 0.014 | 0.00837 ± 0.0019 | 0.00526 ± 0.0019
UCCUCCUUCAGCUUGCAUAGUAUUAAGUUA | 0.155 ± 0.022 | 0.00246 ± 0.0023 | 0.00716 ± 0.0031
UCCUCCUACUCCUUGCAUAGUAUUUAGUAA | 0.147 ± 0.017 | 0.00285 ± 0.0024 | 0.00518 ± 0.0033
UCCUGCUACAAGCUUGCAUAGUAUUUAGUUA | 0.157 ± 0.015 | 0.00805 ± 0.002 | 0.00475 ± 0.0013
UCCUGGAUGAGCUUGCAUAGUAUUUAGGUUA | 0.195 ± 0.028 | 0.0044 ± 0.0031 | 0.0031 ± 0.002
UCCUCCUACAGCUUGCAUAGUAUAAUGUUA | 0.158 ± 0.026 | 0.00294 ± 0.0027 | 0.00388 ± 0.0022
UCCUCCAUCAGCUUGCAUAGUAUUUAGUAA | 0.165 ± 0.024 | 0.00315 ± 0.0022 | 0.00678 ± 0.003
UCCUCCUACAGACUUGCAUAGUAUUUAGUUA | 0.253 ± 0.02 | 0.00669 ± 0.0021 | 0.017 ± 0.006
UCCUCGUACAGCUUGCAUAGUAUUUUGUUA | 0.143 ± 0.016 | 0.00289 ± 0.0028 | 0.007 ± 0.0031
UCCUGGAACAGCUUGCAUAGUAUCUUAGUUA | 0.267 ± 0.022 | 0.00791 ± 0.0019 | 0.0187 ± 0.0064
UCCUGGAUGUCGUCUGCAUAGUAUUUAGUUA | 0.106 ± 0.015 | 0.00397 ± 0.0027 | 0.00907 ± 0.0032
UCCUCCUACAGCUUGCCAUAGUAUUUAGUUA | 0.173 ± 0.026 | 0.00264 ± 0.0026 | 0.00595 ± 0.0024
UCCUGGAACUGGUUGCAUAGUAUUUAGUUA | 0.202 ± 0.018 | 0.0046 ± 0.0029 | 0.02 ± 0.0073
UCCUGCUACAGCUUGCAUUGUAUUUAGUAA | 0.176 ± 0.018 | 0.00356 ± 0.002 | 0.00316 ± 0.0014
UCCUGGUUCAGCUAGCAUAGUAUUUAGUUA | 0.239 ± 0.026 | 0.0116 ± 0.0027 | 0.0263 ± 0.0083
UCCUCCUACAGCUUGCAUAGUAUUUAGUUUA | 0.333 ± 0.019 | 0.0143 ± 0.0034 | 0.145 ± 0.039
UCCUGGAUAAGCUUGCAUAGUAUUUAGUUA | 0.276 ± 0.017 | 0.0122 ± 0.0029 | 0.0102 ± 0.004
UCCUGGAUGUCGAUGUAUAGUAUUUAGUUA | 0.0919 ± 0.011 | 0.0069 ± 0.002 | 0.00398 ± 0.003
UCCUGGAUGUCCCUGCAUAGUAUUUAGUUA | 0.085 ± 0.014 | 0.00467 ± 0.0023 | 0.00326 ± 0.0026

Sequence | pre-steady-state target cleavage rate [1, 3] | pre-steady-state target cleavage rate [1, 4] | pre-steady-state target cleavage rate [2]
UCCUCCAACAGCUUGCAUACUAUUUAGUUA | 0.0905 ± 0.012 | 0.00321 ± 0.0025 | 0.00961 ± 0.0032
UCCUGGAUCAGCUUGCAUAGUAUUUCGUUA | 0.147 ± 0.034 | 0.00354 ± 0.0024 | 0.00263 ± 0.002
UCCUCCUACUGGUUGCAUAGUAUUUAGUUA | 0.226 ± 0.021 | 0.00818 ± 0.0021 | 0.1 ± 0.025
UCCUGGAACAGGAUGCAUAGUAUUUAGUAA | 0.221 ± 0.021 | 0.00369 ± 0.0022 | 0.0055 ± 0.0028
UCCUGCUACAGCUAGGAUAGUAUUUAGUUA | 0.259 ± 0.015 | 0.00677 ± 0.0024 | 0.011 ± 0.0037
UCCUGGAACAGCUUGCUUUGUAUUUAGUUA | 0.182 ± 0.019 | 0.0038 ± 0.0025 | 0.00396 ± 0.0025
UCCUGGAUGUGCUUGCAUAGUACUUUAGUUA | 0.0231 ± 0.0092 | 0.00627 ± 0.0028 | 0.0126 ± 0.0061
UCCUGGUAGAGGUUGCAUAGUAUUUAGUUA | 0.185 ± 0.024 | 0.0103 ± 0.0031 | 0.00483 ± 0.0034
UCCUCCUACACUUGCAUAGUAUUUAGUUA | 0.248 ± 0.016 | 0.00564 ± 0.002 | 0.049 ± 0.015
UCCUCCUACAGCUUGCAUAGUAUUUAGUAA | 0.246 ± 0.021 | 0.00585 ± 0.0026 | 0.0113 ± 0.005
UCCUGGAUCAGGUUGCAAAGUAUUUAGUUA | 0.121 ± 0.011 | 0.00902 ± 0.0027 | 0.0172 ± 0.0054
UCCUGGUACAGCUUGCAUGUAUUUAGUUA | 0.0383 ± 0.0075 | 0.00417 ± 0.0024 | 0.0036 ± 0.0031
UCCUCCUACAGGUUGCAUACUAUUUAGUUA | 0.0492 ± 0.009 | 0.00246 ± 0.0023 | 0.00612 ± 0.0018
UCCUGCUACAGCUUAGCAUAGUAUUUAGUUA | 0.276 ± 0.014 | 0.0072 ± 0.0026 | 0.0477 ± 0.015
UCCUCCUACAGCUAGCAUAGUAUUUAGUAA | 0.199 ± 0.023 | 0.00331 ± 0.0021 | 0.005 ± 0.0022
UCCUCCUACAGCUUGCAUCGUAUUUAGUUA | 0.129 ± 0.013 | 0.00682 ± 0.0021 | 0.0492 ± 0.014
UCCUGCUACAGCUUUCAUAGUAUUUAGUUA | 0.188 ± 0.021 | 0.00503 ± 0.0022 | 0.00701 ± 0.0022
UCCUCCUAGUCCUUGCAUAGUAUUUAGUUA | 0.235 ± 0.018 | 0.00692 ± 0.0015 | 0.0173 ± 0.0063
UCCUGGAACAGCAUGCAUAGUAUUUAGUAA | 0.214 ± 0.019 | 0.00404 ± 0.0034 | 0.00384 ± 0.0023
UCCUCCUACAGCCUUGCAUAGUAUUUAGUUA | 0.262 ± 0.019 | 0.0101 ± 0.0026 | 0.0222 ± 0.0079
UCCUGGAACAGGUUGCAUAGUAUUUUGUUA | 0.132 ± 0.018 | 0.00924 ± 0.0022 | 0.00366 ± 0.0015
UCCUGGUACAGCUUGCAUAGUAUAUAGUUA | 0.274 ± 0.041 | 0.00795 ± 0.0034 | 0.00533 ± 0.0027
UCCUGGAUGACGUUGCAUAGUAUUUAGUUA | 0.176 ± 0.02 | 0.00683 ± 0.0027 | 0.00512 ± 0.0026
